RAD52 anneal inh: inhibitors of human RAD52 DNA annealing; inhibition, % at 18.7 µM; recombinant RAD52 DNA annealing, FRET fluorescence; P43351; 360,000 compounds, 0.46% hits;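 active = every replicate showing at least 50% inhibition; inconclusive = mean inhibition at least 50% but not in every replicate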
dFosB act: mouse delta FosB homodimer activation. P13346. purified delta FosB, TAMRA-CDK5 oligo fluorescence polarization; percent of positive-control signal above neutral wells. activation, % at 25 µM. 340,000 compounds, 0.99% hits. AID 493131;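 active = mean activation above about 17%, with every replicate also reaching it, limit read from the data, passing the limit was not always enough; inconclusive = only one of the two conditions met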
DENV2 CPE: protects cells from dengue virus 2 cytopathic effect; DENV2-infected cells, cytopathic effect rescue, plate reader; 350,000 compounds, 1.7% hits; CPE inhibition, % at 9.99 µM; in the data active = CPE inhibition above about 20%, passing the limit was not always enough; inconclusive = no clear call, values can overlap the other calls; tested in BHK-21 cells
GSIS activator: GLuc luminescence reporter in INS-1E cells, primary screen for activators of glucose-dependent secretion of insulin. activation, % at 16.6 µM. 370,000 compounds, 0.61% hits. INS-1E GLuc reporter insulin secretion, 2-3 h;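 active = lowest replicate activation of at least 40%, so every replicate reaches that level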
AF4-AF9 inh: blocks AF4 peptide binding to human AF9. P42568. AlphaScreen, biotin-AF4 peptide binding to FLAG-AF9. inhibition, % at 10 µM. 350,000 compounds, 0.47% hits;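 active = every replicate reaching a set inhibition limit, whatever the replicate mean, cut at about 25% in these data; inconclusive = mean inhibition reaches that limit but some replicates miss it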
Target sequence (P42568 whole entry, looked up): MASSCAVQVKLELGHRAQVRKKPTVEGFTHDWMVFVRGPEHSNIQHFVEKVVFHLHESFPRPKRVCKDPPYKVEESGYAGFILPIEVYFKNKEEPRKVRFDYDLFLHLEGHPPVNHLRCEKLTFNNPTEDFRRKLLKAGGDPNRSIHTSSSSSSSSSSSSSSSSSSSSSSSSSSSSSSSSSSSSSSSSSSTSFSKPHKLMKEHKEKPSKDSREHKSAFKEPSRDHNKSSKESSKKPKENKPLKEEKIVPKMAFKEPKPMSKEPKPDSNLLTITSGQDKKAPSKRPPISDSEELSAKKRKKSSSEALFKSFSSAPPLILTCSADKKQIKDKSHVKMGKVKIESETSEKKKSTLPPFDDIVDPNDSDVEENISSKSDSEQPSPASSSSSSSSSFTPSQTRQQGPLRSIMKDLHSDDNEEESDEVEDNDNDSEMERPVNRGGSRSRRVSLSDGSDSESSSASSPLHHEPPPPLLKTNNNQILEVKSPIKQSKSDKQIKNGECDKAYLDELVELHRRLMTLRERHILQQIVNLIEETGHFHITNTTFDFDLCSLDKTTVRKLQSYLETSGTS
RAD54 inh: RAD54 (human) branch migration inhibition; Q92698; RAD54 Holliday junction branch migration, FAM/BHQ fluorescence; inhibition, % at 10.4 µM; 360,000 compounds, 0.14% hits;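 active = mean normalized replicate activity at least 40 and at least half of replicates scoring 40 or more; inconclusive = only one of the two criteria met; inactive = mean below 40 and under half of replicates reaching 40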;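 also: inhibitors cause a drop in the FAM fluorescence signal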
Hits are given with their value; i = inactive; ? = inconclusive; nt = not tested or not shown; ! = not active in a repeat. Compounds with a hit are over-represented: about 3.1% of the library has one in this group of screens.

SMILES	RAD52 anneal inh	dFosB act	DENV2 CPE	GSIS activator	AF4-AF9 inh	RAD54 inh
CCc1nc(NCc2ccco2)c2oc3ccccc3c2n1	nt	i	nt	nt	nt	i
COc1ccc(NC(=O)N(C)C[C@@H]2OCc3cnnn3CCCC(=O)N([C@H](C)CO)C[C@H]2C)cc1	i	nt	i	i	i	i
COC(=O)C1CCCCN1C(=O)c1cc(COc2cccc3cccnc23)on1 (stereo not drawn)	i	i	i	i	i	i
CS(=O)(=O)N1CCCCN2[C@H](CO)[C@H](c3ccc(C4=CCCC4)cc3)[C@@H]2C1	i	nt	29.4	i	i	i
Cc1ccc(S(=O)(=O)N2CCCCC2)cc1NC(=O)CCOc1ccccc1	i	i	72.4	i	i	nt
Cc1cc(OCc2cc(C(=O)N(C)C(C)c3ccccn3)no2)cc(C)c1Cl (stereo not drawn)	i	i	31.3	i	i	i
COc1ccccc1CCNC(=O)C1CCC(=O)N(Cc2ccccc2OC)C1 (stereo not drawn)	i	i	i	i	i	i
COCC(=O)Nc1ccc2c(c1)[C@@H]1C[C@@H](CC(=O)NC3CCCC3)O[C@H](CO)[C@@H]1O2	i	nt	i	i	i	i
Cc1ccc(S(=O)(=O)N2CCN(C(=O)c3ccc4c(c3)OCO4)CC2)cc1	i	i	i	i	i	i
Cc1ccc(NC(=O)Cn2cc(C=O)c3ccccc32)cc1C	i	20	i	i	i	i
Cc1ccc(S(=O)(=O)NCc2ccccc2)cc1C(=O)N1CCCCC1	i	i	i	i	i	i
Cc1cccc(N=O)n1	i	nt	i	i	i	nt
CCOC(=O)c1c(N)c(C#N)c2n1CCCC2	nt	i	nt	70.7	nt	i
O=C(NCc1ccccn1)c1ccccc1OCc1ccc(Cl)cc1Cl	i	i	?	49.0	i	i
CC1(C)Oc2ccc3ccc(=O)oc3c2C[C@H]1O[C@@H]1O[C@H](CO)[C@@H](O)[C@H](O)[C@H]1O	i	i	41.3	i	i	i
C[C@H]1CCCCO[C@H](CN(C)C(=O)Nc2ccc(F)cc2)[C@@H](C)CN([C@@H](C)CO)C(=O)c2cc(NC(=O)Nc3ccc4c(c3)OCO4)ccc2O1	i	nt	i	i	32!	i
CCCC#Cc1ccc2c(c1)O[C@H](CN(C)C(=O)C1CCCCC1)[C@@H](C)CN([C@@H](C)CO)S2(=O)=O	nt	nt	nt	i	nt	nt
ON=C1c2cc(OCCN3CCCCC3)ccc2-c2ccc(OCCN3CCCCC3)cc21	nt	?	nt	nt	nt	86
Cc1ccc2c(c1)N(C)/C(=C/c1cccc[n+]1C)S2	i	18	i	i	i	i
O=C(O)c1ccc(-c2nc(-c3ccccc3)c(-c3cccs3)[nH]2)cc1	i	i	?	53	i	nt
Cc1cc(N=Nc2ccc(Cl)cc2)cc(CN2CCCC2)c1O	i	i	i	i	49	i
O=C(CCn1c(=S)[nH]c2cc3c(cc2c1=O)OCO3)NCc1ccccc1Cl	i	35	i	i	i	i
O=C(N[C@@H](Cc1ccccc1)Cn1cc(CN2C(=O)COC[C@H]2c2ccccc2)nn1)c1ccccc1	i	nt	i	nt	i	i
COc1cc(CNCCO)cc(Cl)c1OCc1ccc(Cl)cc1Cl	i	i	i	42.5	i	nt
CO[C@H]1CN(C)C(=O)c2cc(NC(=O)CC(F)(F)F)ccc2OC[C@H](C)N(C(C)=O)C[C@@H]1C	i	nt	i	i	i	nt
SMILES	RAD52 anneal inh	dFosB act	DENV2 CPE	GSIS activator	AF4-AF9 inh	RAD54 inh
O=C(CCl)Nc1ccc(N2CCCCCC2)cc1	i	i	i	i	51	i
O=C(Cc1ccccc1)N1CC[C@H]2[C@H](CO)Nc3ccc(Br)cc3[C@H]21	i	nt	i	i	i	i
C[C@H]1CN([C@@H](C)CO)C(=O)c2cc(-c3ccccc3)cnc2O[C@@H]1CN(C)Cc1cccnc1	i	nt	i	i	i	i
C[C@H](CO)N1C[C@H](C)[C@@H](CN(C)C(=O)Cc2ccccc2)OCCCC[C@H](C)Oc2ccc(NC(=O)Nc3ccc(C(F)(F)F)cc3)cc2C1=O	i	nt	i	i	i	i
O=C(C[C@H]1CC[C@@H](NC(=O)Nc2ccccc2F)[C@@H](CO)O1)NCc1ccc(-c2ccccc2)cc1	i	nt	30	i	i	nt
C[C@H](CO)N1C[C@H](C)[C@@H](CN(C)C(=O)Nc2ccnc(N3CCOCC3)c2)OCc2cnnn2CCCC1=O	i	nt	i	i	i	i
Oc1cccc(/C=C/c2ccc3cccc(O)c3n2)c1	i	i	i	i	i	i
COc1ccc(NC(=O)N(C)C[C@H]2Oc3c(NS(=O)(=O)c4ccc(Cl)cc4)cccc3C(=O)N([C@H](C)CO)C[C@H]2C)cc1	i	nt	49	i	i	i
COc1ccc(NC(=O)Nc2cccc3c2O[C@@H](CN(C)C(=O)Nc2cccc4ccccc24)[C@H](C)CN([C@H](C)CO)C3=O)cc1	nt	nt	i	i	nt	i
COc1cccc(C(O)c2nc(/C=C/c3ccccc3)cs2)c1 (stereo not drawn)	i	nt	i	i	i	i
C[C@@H](NC(=O)[C@@H]1[C@@H](CO)[C@@H]2Cn3c(cccc3=O)[C@@H]2N1CC1CCCC1)c1ccccc1	i	nt	156	i	i	i
COc1ccccc1S(=O)(=O)N[C@H]1C=C[C@H](CC(=O)N2CCN(C)CC2)O[C@@H]1CO	i	nt	i	i	i	i
COc1ccc(NC(=O)CN2CCc3ccccc3C2)cc1S(=O)(=O)N1CCOCC1	i	i	51	nt	i	nt
Cc1ccccc1S(=O)(=O)N[C@H]1CC[C@H](CCn2cc(-c3ccc(F)cc3)nn2)O[C@@H]1CO	i	nt	?	i	i	i
CNC[C@H]1Oc2ccc(NC(=O)Nc3ccc4c(c3)OCO4)cc2CC(=O)N([C@@H](C)CO)C[C@H]1C	i	nt	nt	i	nt	i
C[C@@H]1CCCCO[C@@H](CN(C)C(=O)Nc2ccc3c(c2)OCO3)[C@H](C)CN([C@@H](C)CO)C(=O)c2cc(NC(=O)Nc3ccc(F)cc3)ccc2O1	i	nt	i	i	i	i
N#C[C@H]1[C@@H](c2ccc(C3=CCCCC3)cc2)[C@@H](CO)N1C(=O)C1CCOCC1	i	nt	i	i	i	i
